Experimental data taken from PubChem BioAssay AID1259343 (VanderVen Lab, College of Veterinary Medicine, Cornell …, 2017).
Hit rate of the full screen: of about 6,200 compounds, about 2,900 (47%) were called active. So high a share suggests a set chosen from earlier hits. Some of the results follow. A number with no mark means an inactive call. Cut-off read from the data, not from the text of the source: active = inhibition above about 50%; inactive = the rest.

Experiment: Mycobacterium tuberculosis growth inhibition, primary screen (AID 1259343)
Details: inhibition: at 10 µM, stronger effect = higher value; outcome: 10 uM

**Q.** With `CC(C)(C)c1nc(COc2cccc3c2CCCC3O)no1` (stereo not given) as the molecule, how does the inhibition read?
**A.** 5.49%

**Q.** Which inhibition does the source give for `c1ccc(-c2nc(Nc3ccc4c(c3)OCCO4)c3ccccc3n2)cc1` here?
**A.** -17%

**Q.** With `Cc1cc(NC(=O)C(C)C)n(-c2nc3c(c(=O)[nH]2)CCC3)n1` as the molecule, how does the inhibition read?
**A.** 101% (active)

**Q.** With `Cc1ccc2cccc(OCCCOc3ccc(C)c(C)c3)c2n1` as the molecule, how does the inhibition read?
**A.** -21.9%

**Q.** With `O=C(CCl)c1ccc(NC(=O)c2ccco2)cc1` as the molecule, how does the inhibition read?
**A.** 44.1%

**Q.** For `O=C(c1ccc2c(c1)OCO2)C1CCCN(Cc2nc3ccccc3s2)C1` (stereo not given), which inhibition is on record?
**A.** inactive

**Q.** Which inhibition does the source give for `CCOCCCNC(=O)NC(=O)CSc1nnc(Nc2ccc(C)cc2)s1` here?
**A.** 83% (active)

**Q.** With `Cc1c(-c2ccccc2)[nH]c2c(CNc3nccc(N)n3)cc(Cl)cc12` as the molecule, how does the inhibition read?
**A.** 25.5%

**Q.** With `Oc1c(C(c2ccc(C(F)(F)F)cc2)N2CCOCC2)ccc2cccnc12` (stereo not given) as the molecule, how does the inhibition read?
**A.** 104% (active)

**Q.** For `O=S(=O)(c1cc(Br)ccc1Br)N1CCCc2ccccc21`, which inhibition is on record?
**A.** 7.14%

**Q.** For `Nc1ccc(N=Nc2ccccc2)c(N)n1`, which inhibition is on record?
**A.** 93.8% (active)

**Q.** For `Cc1ccc(S(=O)(=O)Nc2cc(C(C)C)no2)s1`, which inhibition is on record?
**A.** 43.6%

**Q.** With `COc1ccc(OCc2nc(CSCc3ccc(F)cc3)cs2)cc1` as the molecule, how does the inhibition read?
**A.** 50.8% (active)

**Q.** With `C(=Nc1ccc(C23CC4CC(CC(C4)C2)C3)cc1)c1cccnc1` as the molecule, how does the inhibition read?
**A.** 7.01%

**Q.** With `CC(Cl)C(=O)N1CCC(Cc2ccc(C(F)(F)F)cc2)CC1` (stereo not given) as the molecule, how does the inhibition read?
**A.** 90.3% (active)

**Q.** With `O=c1cc(CSc2ccc(Cl)cc2)nc2nc[nH]n12` as the molecule, how does the inhibition read?
**A.** 30%

**Q.** For `O=C(Nc1ccc(-n2cccn2)cc1)C1CCN(CC2CCOC2)CC1` (stereo not given), which inhibition is on record?
**A.** 87.4% (active)

**Q.** With `O=C(Nc1cccc2cnccc12)OCC(F)(F)F` as the molecule, how does the inhibition read?
**A.** 72.3% (active)

**Q.** Which inhibition does the source give for `CC(C)(C)C1CCN(c2ncnc(Oc3ccc(F)cc3)c2N)CC1` here?
**A.** 25.6%

**Q.** For `O=S(=O)(CCCOc1ccc2c(c1)OCO2)NC1CCCCCC1`, which inhibition is on record?
**A.** 93% (active)

**Q.** For `O=C(NN=Cc1c[nH]c2ccc(Br)cc12)C1CC1`, which inhibition is on record?
**A.** 13.7%

**Q.** Which inhibition does the source give for `CN(C)CCNc1cc(-c2ccccc2)nc2c(-c3ccccc3)cnn12` here?
**A.** 70.7% (active)

**Q.** With `CCNC(=O)c1cc(N2CCC(c3ccc(OC)cc3)C2)ccn1` (stereo not given) as the molecule, how does the inhibition read?
**A.** -14.2%

**Q.** With `COc1cccc(C(=O)Nc2cc(-c3ccco3)nn2-c2nc(C)c(C)c(=O)[nH]2)c1OC` as the molecule, how does the inhibition read?
**A.** 98.4% (active)

**Q.** Which inhibition does the source give for `COc1ccc(OCCCCOc2ccccc2OC)cc1` here?
**A.** 97.5% (active)

**Q.** For `COc1cccc(C(C)N(C)Cc2nc(COc3ccccc3)no2)c1` (stereo not given), which inhibition is on record?
**A.** 71.8% (active)

**Q.** Which inhibition does the source give for `COc1ccc2c(=O)c3c(oc2c1)C(=O)N(c1nccs1)C3c1ccccc1` (stereo not given) here?
**A.** 11.9%

**Q.** For `CN(Cc1nc2c(s1)CCCC2)C(=O)c1cc(COc2ccc(-n3cncn3)cc2)on1`, which inhibition is on record?
**A.** 85.4% (active)

**Q.** For `COc1cc(C=C2SC(=S)NC2=O)cc(Br)c1O`, which inhibition is on record?
**A.** 90% (active)

**Q.** Which inhibition does the source give for `CCOc1ccc(OCCOc2ccc([N+](=O)[O-])cc2)cc1` here?
**A.** 26.5%

**Q.** For `COC(=O)c1ccccc1NCc1cc(=O)oc2cc(O)c(O)cc12`, which inhibition is on record?
**A.** 75.9% (active)

**Q.** With `CCOC(=O)CNC(=O)CSc1ncnc2c1nnn2Cc1ccccc1` as the molecule, how does the inhibition read?
**A.** -26.6%

**Q.** For `CCc1cc2c(SCC(=O)C(C)(C)C)ncnc2s1`, which inhibition is on record?
**A.** -53%

**Q.** Which inhibition does the source give for `O=C(Nc1ccc(Cl)c(Cl)c1)N(Cc1ccc(O)cc1)C1CC1` here?
**A.** 27.8%

**Q.** With `CC(C)CN(CCC(=O)O)c1nc(-c2ccccc2Cl)nc2ccccc12` as the molecule, how does the inhibition read?
**A.** 37.1%

**Q.** With `O=C(c1cccs1)C1CCCN(Cc2nc(COc3ccccc3)no2)C1` (stereo not given) as the molecule, how does the inhibition read?
**A.** 83.9% (active)

**Q.** With `CC(=O)c1ccc(OC(=O)COc2ccc(Oc3ccc(C)cc3)cc2)cc1` as the molecule, how does the inhibition read?
**A.** 88.7% (active)

**Q.** Which inhibition does the source give for `COC(=O)CCc1c(C)nn(-c2nc(C)cc(=O)[nH]2)c1C` here?
**A.** 43.3%

**Q.** For `COc1ccc2c(=O)c3c(=O)n(-c4ccccc4)c(C4CCCCC4)nc3oc2c1`, which inhibition is on record?
**A.** -17.1%

**Q.** Which inhibition does the source give for `Nc1ccc2nc(SCc3ccc(F)cc3)sc2c1` here?
**A.** 16.7%

**Q.** Which inhibition does the source give for `COc1cc(/C=C/CN2CCCC(C(=O)Nc3ccc(-c4ccco4)cc3)C2)ccc1O` (stereo not given) here?
**A.** 45.7%

**Q.** Which inhibition does the source give for `Cc1nnc(NCCC23CC4CC(CC(C4)C2)C3)c(C#N)c1C` here?
**A.** 50.3% (active)

**Q.** For `O=C(NN=Cc1ccc(O)cc1)c1cc(-c2ccc(Cl)cc2Cl)n[nH]1`, which inhibition is on record?
**A.** 85.8% (active)

**Q.** With `Cc1nn(-c2ccccc2)c2[nH]cc(C(=O)Nc3ccc(N(C)C)cc3)c(=O)c12` as the molecule, how does the inhibition read?
**A.** 29%

**Q.** With `CCc1cccc(N2CCC(NC(=O)Nc3nccs3)CC2)c1` as the molecule, how does the inhibition read?
**A.** 51.4% (active)

**Q.** Which inhibition does the source give for `Fc1ccccc1CSc1ncnc2c1nnn2Cc1ccccc1` here?
**A.** 10.4%

**Q.** Which inhibition does the source give for `Cc1cc(NC(=O)c2cccn(Cc3ccc(Cl)cc3)c2=O)c2ccccc2n1` here?
**A.** 20.7%

**Q.** For `CC(=O)Nc1cc(C)nn1-c1nc(C)cc(=O)[nH]1`, which inhibition is on record?
**A.** 100% (active)

**Q.** For `O=C(Nc1ccc(Oc2ccc(Cl)cc2)c(Cl)c1)c1cc(I)cc(I)c1O`, which inhibition is on record?
**A.** 101% (active)

**Q.** For `O=C(CNc1ccc(Cl)cc1F)N1CCCc2ccccc21`, which inhibition is on record?
**A.** 50.7% (active)
